Hit rate of the full screen: of about 340,000 compounds, about 3,300 (0.97%) were called active. About 9% were inconclusive and are not listed. The call rests on the fitted dose curve; in most records, active means well fitted inhibition curve with a large enough effect; inconclusive means small, poorly fitted or top-dose-only effect, or effect the other way; inactive means flat fitted curve, though single readings scatter. The list shows a part of the results.
Assay: qHTS Assay for Modulators of miRNAs and/or Inhibitors of miR-21; further: nearly all actives have a fitted effect of over 55% in size
Settings: HeLa miR-21-FLuc reporter, luciferase luminescence, 48 h; actives lower the signal
Summary of the method: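 Compounds were titrated across several concentrations (up to approximately 40 uM) and incubated 48 hours with HeLa miR-21-FLuc reporter cells (miR-21 target sequence downstream of FLuc, endogenous miR-21). Readout was firefly luciferase luminescence after lytic detection reagent.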
Potency means the concentration at half of the fitted maximal effect.

Potency, active:
Cc1cc(C=C2C(=O)c3ccccc3C2=O)c(C)n1-c1cccc(C(=O)O)c1 11.7 µM, O=C1/C(=C\Nc2ccc(Cl)cc2)CCN1c1ncccn1 1.31 µM, CC(C)c1ccc(NC(=O)C(c2ccccc2)N2CC(=O)Nc3ccccc32)cc1 (stereo not given) 13.1 µM, O=C(Nc1ccc2c(c1)OCO2)c1n[nH]c(=O)c2ccccc12 5.85 µM, O=C(OCC(=O)N1CCOCC1)c1ccccc1Cc1ccccc1 2.93 µM, CCc1ccc(NC(=O)c2ccccc2SC)cc1 7.36 µM, NC(=O)c1ccccc1NC(=O)c1ccc(-c2ccc(Br)cc2)o1 1.17 µM, COc1ccc(NC(=O)C2C3CC/C=C\CCC32)cc1 (stereo not given) 6.56 µM, O=C1/C(=C\c2ccc(O)c(O)c2)N=C2CCCCCN12 14.7 µM, COc1ccc(C(=O)/C=C/c2ccc(OC)cc2OC)c(O)c1 6.56 µM, COC(=O)c1ccc(NN=Nc2ccc(C)cc2)cc1 2.07 µM, COC(=O)N/N=C\c1c(C)nn(-c2ccccc2)c1Cl 7.36 µM, Cc1c(N=Nc2ccc(N(C)C)cc2)c(=O)n(-c2ccccc2)n1C 5.21 µM, Cc1ccc(/C=N/NC(=S)NC2CCCCC2)o1 5.21 µM, Cc1ccc(/C=N/Nc2cccc(C(=O)O)c2)s1 0.104 µM, Cc1cccc(-n2cnc(C(=O)NC3CCCCCC3)c2)n1 3.69 µM, COc1ccc(Cn2c(SCC#N)nc3ccc(N4CCOCC4)cc3c2=O)cc1 6.56 µM, Cc1nonc1C1CCCN1C(=O)c1cc(COc2ccc(F)cc2F)on1 (stereo not given) 4.14 µM, O=C1/C(=C/c2ccc(O)c(O)c2)Oc2cc(O)ccc21 8.26 µM, Cc1cc(C(=O)Nc2sc3c(c2C#N)CCC(C)C3)cs1 (stereo not given) 0.736 µM, CCN(CC)c1ccc(/C=C(\C#N)C(N)=O)cc1 14.7 µM, CN(C(=O)c1cc(-c2ccc3c(c2)OCO3)on1)c1ccccc1 2.61 µM, CCCC(=O)Nc1sc2c(c1C#N)CCCCC2 2.93 µM, Cn1c(=O)n(CCOc2ccccc2Cl)c2ccccc21 7.36 µM, Cc1cc(C)n2ncc(C(=O)NCCc3ccccc3)c2n1 18.5 µM, COc1cccc2cc(CC(=O)c3ccc(C)cc3C)c(=O)oc12 11.7 µM, CCOc1ccc(NC(=O)c2ccccc2SC)cc1 7.36 µM, CC(=O)Nc1cccc(C(=O)N/N=C/c2ccccc2F)c1 2.07 µM, Cc1ccc(/C(N)=N/OC(=O)c2ccc(C)cc2Cl)cc1 0.261 µM, COc1ccccc1OCC(=O)Nc1ccc2c(c1)OCO2 18.5 µM, N#C/C(=C/c1ccc(O)c(O)c1)c1nc2ccccc2[nH]1 3.29 µM, Cc1ccccc1Nc1nc(N)nc(COC(=O)c2ccccc2)n1 13.1 µM, C/C(=N/NC(=O)c1ccccc1)c1ccc(NC(=O)C(F)(F)F)cc1 4.65 µM, Cc1ccc(C(=O)Nc2cccnc2Cl)cc1Cl 3.69 µM, C=CCC(CC(O)COCCC)C(=O)NNC(=S)Nc1ccccc1 (stereo not given) 13.1 µM, CCOC(=O)c1c(-c2ccccc2)cn2c(C)cc(C)nc12 5.85 µM, C/C(=N/NC(=O)c1ccoc1C)c1ccc(NC(=O)C2CCCC2)cc1 1.31 µM, COc1cccc(-c2cc(C(=O)N3C(C)CCCC3C)no2)c1 (stereo not given) 3.29 µM, Cc1ccc(/C=N/N=C/c2ccc(C)s2)s1 0.927 µM, Cn1c(SCc2ccccc2Cl)nc2ccccc21 3.29 µM, COc1ccc(NC(=O)c2ccccn2)cc1OC 11.7 µM, O=C(CCN1C(=O)S/C(=C\C=C\c2ccccc2)C1=O)Nc1ccc(O)cc1 9.27 µM, Cc1nc2ccc(NC(=O)c3cc(Cl)ccn3)cc2s1 0.369 µM, CC(C)(C)c1ccc(C(=O)Nc2ccccc2Cl)cc1 0.826 µM, O=[N+]([O-])c1cccnc1NCCc1c[nH]c2ccccc12 4.14 µM, O=C(Nc1ccc(SC(F)(F)F)cc1)c1ccccn1 0.369 µM, COC1=C/C(=C/c2c(O)c(C#N)c3ccccn23)C=CC1=O 11.7 µM, COc1ccc(CNc2ncccc2[N+](=O)[O-])cc1 18.5 µM, CCCn1c(C)cc(/C=C(\C#N)C(=O)OCC(=O)Nc2cc(OC)c(OC)c(OC)c2)c1C 16.5 µM, Fc1ccc(-c2nnc(Cc3ccc(Cl)cc3)o2)cc1 10.4 µM, Cc1nc2ccc(C(=O)Nc3ccccc3Cl)cc2s1 3.69 µM, O=[N+]([O-])c1cccnc1NCCc1ccccc1 5.21 µM, CCOc1ncccc1C(=O)Nc1ccc2nc(C)sc2c1 8.26 µM, COc1ccc2cc(-c3ccccc3)ncc2c1 0.369 µM, O=C(Nc1cccnc1Cl)c1cc(-c2ccccc2O)on1 2.61 µM, Nc1cc([N+](=O)[O-])cc2oc(-c3ccccc3)cc12 14.7 µM, Cc1ccc(COc2ccc(C)nc2[N+](=O)[O-])cc1 0.927 µM, O=C(Nc1cccnc1Cl)c1cc(-c2cccc(O)c2)on1 18.5 µM, CS(=O)(=O)N1N=C(c2ccc(Br)cc2)CC1c1ccc2c(c1)OCO2 (stereo not given) 0.927 µM, CCn1c(SCc2ccccc2Cl)nc2ccccc21 13.1 µM, Cc1cccc(-c2noc(-c3ccc(Cl)cc3[N+](=O)[O-])n2)c1 1.17 µM, Cc1nnc(SCc2ccccc2Cl)c2cc3occc3n12 11.7 µM, COc1ccccc1NC(=O)COc1ccc(CO)cc1Cl 5.85 µM, CC(=O)COc1ccc2c3c(c(=O)oc2c1C)CCCCC3 3.29 µM, Cc1ccccc1-n1c(C)cc(/C=N/Nc2ccc([N+](=O)[O-])cn2)c1C 3.69 µM, O=C(NCC1CCCO1)c1cc(-c2ccccc2)on1 (stereo not given) 7.36 µM, Cc1ccc(/C=N\Nc2cn[nH]c(=O)c2Cl)cc1 14.7 µM, CC(=O)Nc1nc(-c2ccc(Cl)cc2)ns1 1.85 µM, O=C(N/N=C/c1ccc2c(c1)OCO2)c1cccs1 1.65 µM, OC1CCCN(c2c3c(nc4cc(-c5cccc(F)c5)nn24)CCCC3)C1 (stereo not given) 2.07 µM, Nc1ccc2nc(-c3ccc(Cl)cc3)[nH]c2c1 6.56 µM, c1ccn(-c2ccc(-c3ccn[nH]3)cc2)c1 6.56 µM, CC(=O)c1c(C)nc(-c2ccc(Cl)cc2)nc1N 1.65 µM, CCOC(=O)CCSc1nc(C)c2cc(C)ccc2n1 10.4 µM, COc1ccc(CNC(=O)CN2C(=O)CC(c3ccc(C)c(C)c3)=Nc3ccccc32)cc1 11.7 µM, COc1ccc(-c2nc(-c3ccncc3)no2)cc1OC 4.65 µM, COc1ccccc1NC(=O)COc1ccc2c(c1)OCO2 7.36 µM, Cn1c(SCc2ccc(C#N)cc2Cl)nc2ccccc21 4.65 µM, CCNC(=S)/N=C(\N)Nc1nc(C)c2cc(C)ccc2n1 5.85 µM, C/C(=N/NC(=O)c1ccoc1C)c1cccc(NC(=O)C2CC2)c1 1.65 µM, COc1ccc(-c2nc(-c3cccc(C)c3)no2)cc1OC 2.93 µM, COc1ccccc1C(=O)OCc1nc(N)nc(Nc2ccccc2C)n1 18.5 µM, O=C(N/N=C/c1ccncc1)c1cccs1 5.21 µM, CC(=O)Nc1ccc(/C=N/NC(=O)c2cccs2)cc1 5.85 µM, CN(C)c1ccc(/C=C(\C#N)c2nc3ccccc3c(=O)[nH]2)cc1 0.131 µM, CC(=O)N1N=C(c2ccc(C)cc2)CC1c1ccc2c(c1)OCO2 (stereo not given) 7.36 µM, CS(=O)(=O)Nc1ccc(C2=NN(S(C)(=O)=O)C(c3ccc4c(c3)OCO4)C2)cc1 (stereo not given) 4.65 µM, C=CCSc1nnc(-c2ccc([N+](=O)[O-])cc2)o1 6.56 µM, Cc1occc1C(=O)N/N=C/c1ccc(-c2ccccc2)cc1 0.147 µM, Cc1nc2ccc(NC(=O)N(C)c3ccccc3)cc2s1 9.27 µM, O=C(c1cnn(-c2cccc(F)c2)c1)c1ccccc1O 3.69 µM, COc1ccc(-c2cc3cc(OC)c(OC)cc3c(C)n2)cc1 7.36 µM, Cc1ccc(/C=N/NC(=O)c2ccoc2C)o1 16.5 µM, CC(=O)C(C)Oc1ccc2c3c(c(=O)oc2c1C)CCCC3 (stereo not given) 16.5 µM, C/C(=N/NC(=O)c1ccoc1C)c1cccc(NC(=O)C(F)(F)F)c1 1.65 µM, COc1ccc(-c2noc(-c3cccnc3)n2)cc1OC 6.56 µM, CC1Cc2ccccc2N1C(=O)COc1ccc2c(c1)OCO2 (stereo not given) 11.7 µM, COc1ccccc1Nc1ccc(Nc2ccccc2OC)nn1 7.36 µM, CCOC(=O)c1cc(C(=O)Nc2cccc(C)c2)nn1C 1.31 µM, COc1ccc(NC(=O)c2coc3ccccc23)cc1OC 9.27 µM, Cc1ccc(-c2nnc(CCC(=O)NCC3C4CC5CC(C4)CC3C5)o2)s1 (stereo not given) 14.7 µM, O=C(/C(C=Nc1ccc(F)cc1)=C(/O)c1ccco1)C(F)(F)F 4.14 µM, Cc1cccc(/C=N\Nc2cn[nH]c(=O)c2Cl)c1 18.5 µM, Cc1nc2ccc(NC(=O)c3cccs3)cc2s1 3.69 µM, Clc1ccc(-c2nc3ccncc3[nH]2)cc1 7.36 µM

Reference: PubChem BioAssay AID2289 (National Center for Advancing Translational Sciences (NCATS), 2010)
